Measurements from PubChem BioAssay (Tox21).
Results filed as inconclusive are left out. Values without a mark were called inactive. Activity calls are given as the source filed them. Calls come from the whole dose curve.

What follows are molecules tested against Thyrotropin receptor (Homo sapiens) (UniProt P16473) (assay: qHTS assay to identify small molecule agonists of the thyroid stimulating hormone receptor (TSHR) signaling pathway (AID 1224843; note: nearly all actives have a fitted effect of over 45% in size)). Conditions: TSHR-HEK293 cells, cAMP HTRF, agonist mode, 30 min; series mostly up to 92.4 µM; activation: at the top concentration.
Thyrotropin receptor (Homo sapiens), sequence (P16473 whole entry, looked up): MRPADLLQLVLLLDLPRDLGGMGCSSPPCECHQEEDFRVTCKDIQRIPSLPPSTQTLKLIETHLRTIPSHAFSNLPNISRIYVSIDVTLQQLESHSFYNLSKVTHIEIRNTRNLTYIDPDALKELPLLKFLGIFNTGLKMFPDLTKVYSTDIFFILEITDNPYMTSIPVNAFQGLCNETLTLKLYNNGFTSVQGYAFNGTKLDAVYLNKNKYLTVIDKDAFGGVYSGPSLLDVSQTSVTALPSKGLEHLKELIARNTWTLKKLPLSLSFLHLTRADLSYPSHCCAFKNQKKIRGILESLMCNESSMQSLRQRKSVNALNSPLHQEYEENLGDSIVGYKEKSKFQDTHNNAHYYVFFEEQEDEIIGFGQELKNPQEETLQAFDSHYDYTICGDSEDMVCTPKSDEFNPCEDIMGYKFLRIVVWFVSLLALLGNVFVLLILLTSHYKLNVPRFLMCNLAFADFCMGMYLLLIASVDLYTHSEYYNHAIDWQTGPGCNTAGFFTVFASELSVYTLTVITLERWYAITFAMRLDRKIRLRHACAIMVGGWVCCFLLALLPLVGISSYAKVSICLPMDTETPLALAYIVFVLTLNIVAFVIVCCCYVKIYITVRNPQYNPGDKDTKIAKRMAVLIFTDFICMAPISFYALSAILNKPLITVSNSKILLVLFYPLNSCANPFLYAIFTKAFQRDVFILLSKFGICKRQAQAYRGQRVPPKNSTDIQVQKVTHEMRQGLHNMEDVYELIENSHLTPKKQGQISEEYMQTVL
From the text: National Center for Advancing Translational Sciences [NCATS]
NIH Chemical Genomics Center [NCGC]
U.S. Environmental Protection Agency [EPA]
National Institutes of Environmental Health Sciences [NIEHS]
National Toxicology Program [NTP]
U.S. Food and Drug Administration [FDA]
TSHR is the receptor for thyrotropin (thyroid stimulating hormone or TSH), a member of the glycoprotein hormone family. TSH is released by the anterior pituitary gland and is the main regulator of thyroid gland growth and development. Upon binding circulating thyrotropin, a G-protein signal cascade activates adenylyl cyclase and […] cAMP concentration is increased. cAMP is a key second messenger involved extensively in cellular signal transduction pathways associated with the majority of G-protein coupled receptors (GPCRs). The activation of these GPCRs by neurotransmitters, lipids, nucleotides, peptides and hormones results in the activation or the inhibition of plasma membrane-bound adenylate cyclase through heterotrimeric G-proteins. A cell-based TSHR assay was used to screen the Tox21 10K library for compounds that can modulate TSHR in agonist mode.
Tox21 Assay Protocol Summary:
TSHR-Hek293 cells were dispensed at 800 cells/4uL/well in 1536-well white plates using a Multidrop dispenser. […] The plates were incubated at room temperature for 30 min. 2.5 ul/well of cAMP-d2 and 2.5ul/well of anti-cAMP-cryptate was added respectively into the assay plates using a Flying Reagent Dispenser. After 1 hr incubation at room temperature, the fluorescence intensity in the plates was measured using an Envision plate reader. Each test compound was measured at 15 concentrations and in triplicates.
% is set by controls: 0 for no effect and ±100 for the full control effect; potency is the fitted concentration of half-maximal effect.

Structure (SMILES) | activation | Potency
O=C(/C=C/c1ccc(O)c(O)c1)O[C@@H]1C[C@@](OC(=O)/C=C/c2ccc(O)c(O)c2)(C(=O)O)C[C@@H](O)[C@@H]1O | -1.68% [at 42.5 µM] | 
CC(C)(O)c1ccc(CNC(=O)c2cccnc2Oc2ccc3nonc3c2)cc1 | 23.5% | 
CCc1ccccc1 | -26.3% | 
O=C(O)c1cccc(-c2noc(-c3ccccc3F)n2)c1 | -8.9% [at 42.5 µM] | 
CC(C)=CCC1C(=O)N(c2ccccc2)N(c2ccccc2)C1=O | 2.58% [at 42.5 µM] | 
CO[C@]1(NC(=O)CSC(F)F)C(=O)N2C(C(=O)O)=C(CSc3nnnn3CCO)CO[C@H]21 | 2.05% [at 42.5 µM] | 
CCOC(=O)/C=C/C(=O)OCC | -4.38% | 
Cc1[nH]cnc1CN1CCc2c(c3ccccc3n2C)C1=O | 6.99% [at 42.5 µM] | 
CO/N=C(/C(=O)N[C@@H]1C(=O)N2C(C(=O)O)=C(COC(N)=O)CS[C@H]12)c1ccco1 | -6.02% | 
CCCCN1CCCC1C(=O)Nc1c(C)cc(C)cc1C (stereo not given) | -13.9% [at 42.5 µM] | 
Cc1c(C)c2c(c(C)c1OC(=O)CCC(=O)OCCO)CC[C@@](C)(CCC[C@H](C)CCC[C@H](C)CCCC(C)C)O2 | -2.49% [at 42.5 µM] | 
COC(=O)CS | 0.0782% | 
COC(=O)CCS | 11.5% | 
Clc1ccc(Nc2nnc(Cc3ccncc3)c3ccccc23)cc1 | 5% [at 42.5 µM] | 
NNC(=O)CP(=O)(c1ccccc1)c1ccccc1 | -22.2% [at 42.5 µM] | 
CCCC(=O)C(=O)O | 3.9% | 
CCCCCCCCOc1ccc(C(=O)O)cc1 | -8.73% | 
C[C@@]12CCC[C@H]1[C@@H]1CC[C@H]3C[C@@H](O)CC[C@]3(C)[C@H]1CC2 | -0.0754% [at 42.5 µM] | 
Cc1cc2c(OCC(CNC(C)(C)C)OC(=O)c3ccccc3)cccc2[nH]1 (stereo not given) |  | 26.6 µM (active)
O=C(Cn1ccnc1[N+](=O)[O-])NCCO | 2.68% [at 42.5 µM] | 

Structure (SMILES) | activation | Potency
Clc1cc(Cl)nc(Cl)n1 | 0.987% | 
N#CCc1ccc(Cl)cc1Cl | -11.1% | 
C[C@]12CC[C@@H]3c4ccc(O)cc4CC[C@H]3[C@@H]1CC[C@@H]2OC(=O)CCC1CCCC1 | 12.7% [at 42.5 µM] | 
Brc1cc(Br)c(Oc2cc(Br)c(Br)cc2Br)cc1Br | -3.67% [at 42.5 µM] | 
CC(C)C[C@H](NC(=O)[C@H](CCc1ccccc1)NC(=O)CN1CCOCC1)C(=O)N[C@@H](Cc1ccccc1)C(=O)N[C@@H](CC(C)C)C(=O)[C@@]1(C)CO1 | -10.3% [at 42.5 µM] | 
CN1CCCC(n2nc(Cc3ccc(Cl)cc3)c3ccccc3c2=O)CC1 (stereo not given) | -1.81% [at 42.5 µM] | 
CC(C)Nc1cccnc1N1CCN(C(=O)c2cc3cc(NS(C)(=O)=O)ccc3[nH]2)CC1 | 2.81% [at 42.5 µM] | 
CCCCCCCCCI |  | 24.8 µM (active)
COc1ccccc1N1CCN(CCCCNC(=O)c2ccc(-c3ccc(C(C)=O)cc3)cc2)CC1 | -9.14% [at 42.5 µM] | 
CC(CCC(=O)O)C(=O)O (stereo not given) | -2.93% | 
C=C(C)CCCC(C)CCO (stereo not given) | 17.7% | 
CCOC(=O)c1ccc(O)c(O)c1 | -7.77% [at 42.5 µM] | 
O=C1NC(=O)c2cc([N+](=O)[O-])ccc21 | 6.35% | 
CC(=O)OCC[N+](C)(C)C | 21.1% [at 42.5 µM] | 
Cc1ccc(C(C)(C)O)cc1 | 0.896% | 
c1ccc2sc(SN(C3CCCCC3)C3CCCCC3)nc2c1 | -13.7% | 
COc1cc(C(=O)NCCCCCC(=O)O)cc(OC)c1OC | 1.36% [at 42.5 µM] | 
CC(C)C=O | 4.08% | 
CCCCCC[C@@H](O)C/C=C\CCCCCCCC(=O)O | -8.27% | 
CCCCCCCCN | -8.06% | 
